Columns and labels:
Assay in all cases: universal protein binding microarray (PBM); transcription factors of Arabidopsis thaliana; high values mean tight binding
[1] = biological target: T1, GST-ANAC092(1-176) (Arabidopsis thaliana, UniProt Q9FKA0 1-176); conditions: protein: recombinant; tags: GST; chain copies: 2; dsDNA, one strand shown
T1 sequence: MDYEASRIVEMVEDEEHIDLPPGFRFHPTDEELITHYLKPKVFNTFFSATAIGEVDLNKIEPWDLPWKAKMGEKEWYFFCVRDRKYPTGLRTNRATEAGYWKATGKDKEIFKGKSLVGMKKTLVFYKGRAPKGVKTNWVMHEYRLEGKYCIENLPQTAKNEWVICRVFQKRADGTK
Summary of the method: (§1)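 Cells were induced to make GST-tagged NAC-domain, full-length or DNA-binding-domain proteins, and zinc acetate was added for zinc-finger proteins. These proteins were purified on glutathione–Sepharose 4B, quantified by A280 or anti-GST western blot, and applied in duplicate at 200 to 500 nM final to custom all-10-mer Agilent 4 × 180K arrays that primer extension had made double-stranded. Binding is given as the normalised enrichment score (E-score) for scored gapped and ungapped 8-mers.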

[2] = biological target: GST-NTL6(1-168) (Arabidopsis thaliana, UniProt Q9SCK6 1-168); conditions: protein: recombinant; tags: GST; chain copies: 2; dsDNA, one strand shown
Chain of GST-NTL6(1-168) (Q9SCK6 1-168): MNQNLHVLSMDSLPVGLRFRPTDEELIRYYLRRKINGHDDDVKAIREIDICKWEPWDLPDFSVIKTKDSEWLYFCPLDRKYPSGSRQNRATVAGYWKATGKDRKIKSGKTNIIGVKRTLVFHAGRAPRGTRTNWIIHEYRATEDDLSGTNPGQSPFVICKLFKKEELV
Summary of the method: as §1

[3] = biological target: T2, GST-ANAC019 NAC domain (Arabidopsis thaliana, UniProt Q9C932 14-162); conditions: protein: recombinant; tags: GST; chain copies: 2; dsDNA, one strand shown
T2 sequence: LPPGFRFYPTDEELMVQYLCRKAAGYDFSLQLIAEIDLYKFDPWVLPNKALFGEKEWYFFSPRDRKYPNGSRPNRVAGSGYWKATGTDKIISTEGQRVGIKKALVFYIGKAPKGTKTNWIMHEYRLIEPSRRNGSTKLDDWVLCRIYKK
Summary of the method: as §1

[4] = biological target: T3, GST-ANAC055(1-171) (Arabidopsis thaliana, UniProt Q9LDY8 1-171); conditions: protein: recombinant; tags: GST; chain copies: 2; dsDNA, one strand shown
T3 sequence: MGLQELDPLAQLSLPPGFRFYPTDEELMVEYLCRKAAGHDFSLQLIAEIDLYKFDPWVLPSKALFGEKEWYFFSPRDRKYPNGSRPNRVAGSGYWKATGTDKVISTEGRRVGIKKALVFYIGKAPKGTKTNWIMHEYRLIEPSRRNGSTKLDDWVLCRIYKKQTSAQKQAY
Summary of the method: as §1

[5] = biological target: T4, GST-ATAF1 NAC domain (Arabidopsis thaliana, UniProt Q39013 7-158); conditions: protein: recombinant; tags: GST; chain copies: 2; dsDNA, one strand shown
T4 sequence: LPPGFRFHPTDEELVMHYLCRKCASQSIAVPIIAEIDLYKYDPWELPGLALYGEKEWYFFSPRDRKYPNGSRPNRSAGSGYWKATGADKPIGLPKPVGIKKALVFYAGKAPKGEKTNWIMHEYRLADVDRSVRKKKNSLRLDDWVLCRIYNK
Summary of the method: as §1

[6] = biological target: T5, GST-ANAC092(1-285) full length (Arabidopsis thaliana, UniProt Q9FKA0 1-285); conditions: protein: recombinant; tags: GST; chain copies: 2; dsDNA, one strand shown
T5 sequence: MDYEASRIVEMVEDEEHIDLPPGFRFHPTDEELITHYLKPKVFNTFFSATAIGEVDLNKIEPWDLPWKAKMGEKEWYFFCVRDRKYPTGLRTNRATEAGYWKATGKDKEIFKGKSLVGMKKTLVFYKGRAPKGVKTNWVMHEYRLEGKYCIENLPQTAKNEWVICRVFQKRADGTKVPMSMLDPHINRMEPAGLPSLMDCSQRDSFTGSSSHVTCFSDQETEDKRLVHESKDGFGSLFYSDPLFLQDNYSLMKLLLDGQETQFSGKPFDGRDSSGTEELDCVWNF
Summary of the method: as §1

[7] = biological target: T6, GST-NAP(1-166) (Arabidopsis thaliana, UniProt O49255 1-166); conditions: protein: recombinant; tags: GST; chain copies: 2; dsDNA, one strand shown
T6 sequence: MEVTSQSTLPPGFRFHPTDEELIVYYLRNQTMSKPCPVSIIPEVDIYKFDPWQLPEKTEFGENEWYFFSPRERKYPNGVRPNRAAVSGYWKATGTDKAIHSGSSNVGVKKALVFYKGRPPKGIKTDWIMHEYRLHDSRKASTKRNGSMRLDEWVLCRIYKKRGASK
Summary of the method: as §1

[8] = biological target: T7, GST-NST2(1-184) (Arabidopsis thaliana, UniProt Q9M274 1-184); conditions: protein: recombinant; tags: GST; chain copies: 2; dsDNA, one strand shown
T7 sequence: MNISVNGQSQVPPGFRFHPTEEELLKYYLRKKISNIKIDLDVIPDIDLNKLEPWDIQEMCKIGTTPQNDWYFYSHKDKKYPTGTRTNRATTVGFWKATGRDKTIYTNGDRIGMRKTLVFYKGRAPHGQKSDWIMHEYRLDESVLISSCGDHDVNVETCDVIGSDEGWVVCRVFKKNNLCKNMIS
Summary of the method: as §1

[9] = biological target: T8, GST-SND1(1-203) (Arabidopsis thaliana, UniProt Q9LPI7 1-203); conditions: protein: recombinant; tags: GST; chain copies: 2; dsDNA, one strand shown
T8 sequence: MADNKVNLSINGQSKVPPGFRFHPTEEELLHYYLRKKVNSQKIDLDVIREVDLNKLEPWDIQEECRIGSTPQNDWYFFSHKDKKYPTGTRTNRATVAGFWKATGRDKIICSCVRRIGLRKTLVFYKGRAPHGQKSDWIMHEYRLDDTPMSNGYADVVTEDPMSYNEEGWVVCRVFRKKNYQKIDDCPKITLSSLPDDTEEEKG
Summary of the method: as §1

[10] = biological target: T9, GST-VND3 NAC domain (Arabidopsis thaliana, UniProt Q9FH59 12-162); conditions: protein: recombinant; tags: GST; chain copies: 2; dsDNA, one strand shown
T9 sequence: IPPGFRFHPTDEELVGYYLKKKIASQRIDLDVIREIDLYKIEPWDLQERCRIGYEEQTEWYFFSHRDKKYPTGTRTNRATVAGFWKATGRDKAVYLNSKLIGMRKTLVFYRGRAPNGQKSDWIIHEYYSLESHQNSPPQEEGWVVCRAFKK
Summary of the method: as §1

[11] = biological target: T10, GST-VND7 NAC domain (Arabidopsis thaliana, UniProt Q9C8W9 9-158); conditions: protein: recombinant; tags: GST; chain copies: 2; dsDNA, one strand shown
T10 sequence: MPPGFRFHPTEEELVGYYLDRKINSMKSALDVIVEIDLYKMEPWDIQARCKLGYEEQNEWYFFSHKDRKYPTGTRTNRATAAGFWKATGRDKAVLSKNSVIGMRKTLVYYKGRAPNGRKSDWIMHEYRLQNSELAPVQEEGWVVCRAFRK
Summary of the method: as §1

[12] = biological target: GST-WRKY1(266-371) (Arabidopsis thaliana, UniProt Q9SI37 266-371); conditions: protein: recombinant; tags: GST; dsDNA, one strand shown
Chain of GST-WRKY1(266-371) (Q9SI37 266-371): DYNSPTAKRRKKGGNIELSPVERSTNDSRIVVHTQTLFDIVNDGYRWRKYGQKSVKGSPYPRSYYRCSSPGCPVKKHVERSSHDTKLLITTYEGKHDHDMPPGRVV
Summary of the method: as §1

[13] = biological target: T11, GST-NTL8 NAC domain (Arabidopsis thaliana, UniProt Q9XIN7 14-156); conditions: protein: recombinant; tags: GST; chain copies: 2; dsDNA, one strand shown
T11 sequence: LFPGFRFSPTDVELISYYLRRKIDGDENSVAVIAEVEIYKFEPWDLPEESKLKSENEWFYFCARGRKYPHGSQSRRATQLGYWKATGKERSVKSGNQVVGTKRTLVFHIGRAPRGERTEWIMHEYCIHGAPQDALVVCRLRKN
Summary of the method: as §1

Sequence | binding signal [1] [E-score] | binding signal [2] [E-score] | binding signal [3] [E-score] | binding signal [4] [E-score] | binding signal [5] [E-score] | binding signal [6] [E-score] | binding signal [7] [E-score] | binding signal [8] [E-score] | binding signal [9] [E-score] | binding signal [10] [E-score] | binding signal [11] [E-score] | binding signal [12] [E-score] | binding signal [13] [E-score]
AACGTAAA | 0.254 | 0.0913 | 0.175 | 0.241 | 0.298 | 0.342 | 0.24 | 0.36 | 0.436 | 0.252 | 0.248 | 0.165 | 
ACGCAAAG | 0.455 | 0.102 | 0.273 | 0.228 | 0.256 | 0.452 | 0.295 | 0.331 | 0.407 | 0.374 | 0.346 | 0.16 | 0.19
GATACGTA | 0.381 | 0.0687 | 0.428 | 0.415 | 0.341 | 0.385 | 0.458 | 0.253 | 0.257 | 0.405 | 0.424 | 0.0663 | 
CACGAAAG | 0.407 | 0.109 | 0.25 | 0.216 | 0.133 | 0.411 | 0.17 | 0.189 | 0.184 | 0.191 | 0.132 | 0.0838 | 0.121
AGACGCAA | 0.453 | 0.0768 | 0.222 | 0.246 | 0.262 | 0.462 | 0.433 | 0.242 | 0.265 | 0.295 | 0.276 | 0.0554 | 0.107
AATTACGT | 0.439 | 0.142 | 0.472 | 0.446 | 0.435 | 0.421 | 0.454 | 0.352 | 0.42 | 0.47 | 0.46 | 0.185 | 0.205
GTACGTAA | 0.432 | 0.174 | 0.463 | 0.42 | 0.408 | 0.441 | 0.419 | 0.276 | 0.337 | 0.417 | 0.44 | 0.0843 | 0.167
CTTACTTA | 0.205 | 0.454 | 0.164 | 0.137 | 0.154 | 0.276 | 0.111 | 0.221 | 0.317 | 0.209 | 0.106 | 0.235 | 0.208
CGTCAAAC | 0.109 | 0.0906 | 0.0928 | 0.163 | 0.147 | 0.134 | 0.0647 | 0.159 | 0.198 | 0.145 | 0.129 | 0.44 | 
AAAAGTCA | 0.142 | 0.1 | 0.185 | 0.157 | 0.241 | 0.241 | 0.08 | 0.274 | 0.257 | 0.13 | 0.122 | 0.461 | 0.128
TTACGTAA | 0.476 | 0.171 | 0.479 | 0.478 | 0.465 | 0.469 | 0.484 | 0.433 | 0.484 | 0.483 | 0.481 | 0.0521 | 0.411
ATTTCCCC | 0.143 | 0.221 | 0.13 | 0.101 | 0.0697 | 0.175 | 0.0823 | 0.17 | 0.199 | 0.205 | 0.153 | 0.116 | 0.428
CTACGTTA | 0.323 | 0.0691 | 0.152 | 0.144 | 0.228 | 0.382 | 0.135 | 0.335 | 0.478 | 0.24 | 0.164 | 0.0835 | 

— PMC4081100, “A DNA-binding-site landscape and regulatory network analysis for NAC transcription factors in Arabidopsis thaliana”
